Reference: PubChem BioAssay (NCI)
Values joined by “and” are separate entries in the source; they are usually repeats but may differ in a detail not shown here. Equal values may be shown once. This is part of a sample that, as a whole, favours compounds with a hit. Of some 83,000 tested, about 20% had one in any assay.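 Single-concentration screen, 48 h exposure, 96-well plates. Endpoint: percent growth. Below 10 = active.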 Unmarked numbers belong to inactive results. Active and inactive are the calls of the source.

test system: HL-60(TB) leukemia; assay: NCI-60 one-dose screen, 48 h (100 = growth as untreated, 0 = no growth, -100 = all killed); conditions: 10 µM unless noted

Row | SMILES | growth
1 | O=C1CC(=NCC(=O)n2c(-c3ccccc3)nc3ccccc32)NN1 | 107%
2 | O=C1/C(=C/c2ccccc2[N+](=O)[O-])Oc2ccc(O)c(O)c21 | 4.39% (active)
3 | CCOC(=O)CNC(=O)CCCCSc1ncnc2nc[nH]c12 | 91.1%
4 | O=c1[nH]c(=S)[nH]n1C(=S)n1[nH]c(=S)[nH]c1=O | 99.1%
5 | Nc1nc(=S)c2ncn(C3OC(COP(=O)(O)O)C(O)C3O)c2[nH]1 (stereo unspecified) | 16.3%
6 | O=C1CCCN1C(O)CCN(Cc1ccccc1)Cc1ccc(Cl)cc1 (stereo unspecified) | 96.4%
7 | CCCCCCCCCCCCCCCCCCOc1ccccc1N | 2.15% (active)
8 | C[C@H](CCC(=O)O)[C@H]1CC[C@H]2[C@@H]3CC[C@@H]4/C(=C\c5ccco5)C(=O)/C(=C\c5ccco5)C[C@]4(C)[C@H]3CC[C@]12C | 29.9%
9 | O=C(c1ccccc1)c1ccc(Cl)c([N+](=O)[O-])c1 | 40.8%
10 | O=C(c1ccc(-c2nc(CSc3nc4ccccc4s3)no2)cc1)N1CCSCC1 | 27%
11 | COc1ccccc1C(=O)/C=C/c1cc2cccc(OC)c2[nH]c1=O | -10.5% (active)
12 | CCOC(=O)c1cnc2ccccc2c1Cl | 122%
13 | C=CCCCOC1[C@H](OCc2ccccc2)C(OCc2ccccc2)C(OC)O[C@@H]1CNC(=O)c1cccc(I)c1 (stereo partly specified) | 55.1%
14 | CN(C)CC(=O)Nc1ccc2ncnc(Nc3ccc(Oc4cccc(C(F)(F)F)c4)c(Cl)c3)c2c1 | 2.72% (active)
15 | Cc1ccc(NC(=O)c2ccc(CN3CC[C@H](N(C)C)C3)c(C(F)(F)F)c2)cc1Nc1nccc(-c2cncnc2)n1 | -51.3% (active)
16 | O=c1[nH]cc(Cl)cc1O | 75.9%
17 | COC(=O)c1ccc2c(c1)C(=O)c1c-2n(CCCN)c(=O)c2cc([N+](=O)[O-])ccc12 | -85.9% (active)
18 | COc1ccc(-c2nnc3n(C)c(=O)c4ccccc4n23)cc1N | -22.8% (active)
19 | O=C(Nc1cccc(Cl)c1)c1cc([N+](=O)[O-])ccc1O | 44.4%
20 | O=c1c2c(c3ccccc3n1-c1ccccc1)NC(=S)NC2c1ccccc1 (stereo unspecified) | 44.3%
21 | CCOC(=O)c1c2c(n3ccc(C)cc13)C(=O)c1ccccc1C2=O | 76.1%
22 | C[C@H]1[C@H](C)CC[C@]2(C(=O)Nc3ccc4ncccc4c3)CC[C@]3(C)C(=CC[C@@H]4[C@@]5(C)CCCNC(C)(C)[C@@H]5CC[C@]43C)[C@H]12 | -45.2% (active)
23 | O=C1OC(C(O)C(O)CO)C(O)=C1O (stereo unspecified) | 114% and 104%
24 | O=C(c1ccc(Cl)cc1)N1CCN(c2ccnc3cc(Cl)ccc23)CC1 | 102%
25 | COCCN(C(=O)c1ccc(F)cc1F)c1c(N)n(Cc2ccccc2)c(=O)[nH]c1=O | 132%
26 | NNCCc1ccccc1 | 107% and 98.2%
